This assay addresses ZMYND11 480-602, Q15326.

Sequence of ZMYND11 480-602, Q15326 (Q15326 480-602): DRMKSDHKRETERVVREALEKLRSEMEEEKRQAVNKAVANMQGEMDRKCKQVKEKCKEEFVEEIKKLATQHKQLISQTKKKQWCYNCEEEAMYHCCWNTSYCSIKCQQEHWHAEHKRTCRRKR

B1: KMT2A, Q03164 (peptide)
chain: AVFPDDMPTLSALPWE
For the molecule B1, the “selected by phage display” value is “confidence 3 (active)”.

B2: TDRD5, Q8NAT2 (peptide)
chain: GMPALESVTIGDDIWD
Consider B2, for which the “selected by phage display” value is “confidence 2 (active)”.

B3: ENO4, A6NNW6 (peptide)
chain: NQEQPTTLSMPLLMVS
For B3, the “selected by phage display” value was “confidence 2 (active)”.

B4: NSD1, Q96L73 (peptide)
chain: MPVLESSSWPASKGLG
On to B4, for which the “selected by phage display” value is “confidence 3 (active)”.

B5: CBFA2T2, O43439 (peptide)
chain: QFHPTPPPLQHYTLED
For B5, the “selected by phage display” value was “confidence 2 (active)”.

B6: DENND3, A2RUS2 (peptide)
chain: MVVSMPNLQDIAMPEL
Take B6: the “selected by phage display” value is “confidence 3 (active)”.

B7: ZNF484, Q5JVG2 (peptide)
chain: EVEASMPQLWAGDSEG
As to B7, the “selected by phage display” value was “confidence 2 (active)”.
